The target in test [1] is Aryl hydrocarbon receptor (Homo sapiens) (UniProt P35869). Kind of test: qHTS assay to identify small molecule that activate the aryl hydrocarbon receptor (AhR) signaling pathway (AID 743085). Further: nearly all actives have a fitted effect of over 15% in size. Further: potency means the concentration at half of the fitted maximal effect.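 On activation: HG2L7.5c1 human HepG2 liver cells with stably integrated DRE-driven firefly reporter; series mostly up to about 70 µM.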 Put shortly:
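Steps: seed HepG2-AhR-luc cells; allow 5 h at 37C; pin-transfer test compound or vehicle; incubate 24 h at 37C; add viability dye (30 min, 37C) and read fluorescence; add luciferase substrate (30 min, RT) and read luminescence.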
A general note: Quantitative high-throughput screening tests each substance at several concentrations.

Test [2] in a line: qHTS assay to identify small molecule that activate the aryl hydrocarbon receptor (AhR) signaling pathway - cell viability counter screen (AID 743086).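 Further: HepG2 liver cells carrying the AhR DRE luciferase reporter; series mostly up to about 70 µM; nearly all actives have a fitted effect of over 45% in size.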 A digest of the protocol:
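Cytotoxicity counter screen: CellTiter-Fluor signal (30 min, 37 C) in 4000 HepG2 cells/well carrying the DRE-luciferase reporter, following 24 h compound exposure at 37 C.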

The target of test [3] is Peroxisome proliferator-activated receptor gamma (Homo sapiens) (UniProt P37231). Kind of test: qHTS assay to identify small molecule agonists of the peroxisome proliferator-activated receptor gamma (PPARg) signaling pathway (AID 743094; active means well fitted activation curve with a large enough effect in the signal ratio in the repeat runs, not every such curve was filed as active; the % refers to the signal ratio). A digest of the protocol:
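Agonist activity was taken from a beta-lactamase reporter (FRET substrate, 1 h at room temperature) in HEK293H cells carrying a PPARg UAS-bla construct. Compounds in DMSO were incubated 17 h at 37C after a 5 h cell pre-incubation.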

Test [4] can be described thus: qHTS assay for small molecule agonists of the antioxidant response element (ARE) signaling pathway (AID 743202; active means well fitted activation curve with a large enough effect in the signal ratio in the repeat runs, not every such curve was filed as active; the % refers to the signal ratio). A digest of the protocol: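 Beta-lactamase reporter activity, read as fluorescence intensity, reflects ARE/Nrf2 pathway induction in HepG2 cells after 16 h compound exposure at 37 C; substrate loading was 2 h at room temperature.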
The nature of test [5]: qHTS assay for small molecule agonists of the antioxidant response element (ARE) signaling pathway - cell viability counter screen (AID 743203; calls by dose curve; further: nearly all actives have a fitted effect of over 55% in size). Put shortly: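 Viability counter screen: CellTiter-Glo luminescence, read after 30 min at room temperature, in ARE-bla HepG2 wells. Compound exposure lasted 16 h at 37C/5% CO2, following a 5 h pre-incubation of the cells after plating.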

Test [6] in a line: qHTS assay for small molecule activators of the heat shock response signaling pathway (AID 743210; active means well fitted activation curve with a large enough effect in the signal ratio in the repeat runs, with a control signal flat, not every such curve was filed as active; the % refers to the signal ratio;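 further: HeLa cells with beta-lactamase reporter driven by heat shock elements; series mostly up to about 63 µM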). Put shortly:
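Fluorescence from a cleaved B/G FRET substrate (2.5 h, room temp) reports HSE-driven beta-lactamase in HeLa cells treated 5 h at 37 C with DMSO-dissolved compounds.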

Test [7] is described as follows: qHTS assay to identify small molecule agonists of the peroxisome proliferator-activated receptor delta (PPARd) signaling pathway - cell viability counter screen (AID 743211). Further: nearly all actives have a fitted effect of over 55% in size. Put shortly: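 Viability of GeneBLAzer PPARd UAS-bla HEK293H cells was assessed after 17 h compound incubation at 37C, using CellTiter-Glo reagent added after the reporter read and luminescence recorded 30 min later.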

Test [8] deals with Peroxisome proliferator-activated receptor delta (Homo sapiens) (UniProt Q03181). The test is described as follows: qHTS assay to identify small molecule agonists of the peroxisome proliferator-activated receptor delta (PPARd) signaling pathway (AID 743212; calls by dose curve;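 further: HEK293H cells with PPARd UAS beta-lactamase reporter GeneBLAzer system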). Put shortly: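 Steps: seed PPARd-bla HEK293H cells; incubate 5 h, 37 C, 5% CO2; add compounds in DMSO; incubate, 37 C; add LiveBLAzer B/G FRET substrate; hold 2 h at room temperature; measure fluorescence.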

For test [9] the target is unchanged. Kind of test: qHTS assay to identify small molecule antagonists of the peroxisome proliferator-activated receptor delta (PPARd) signaling pathway (AID 743215; active means well fitted inhibition curve with a large enough effect in the signal ratio in the repeat runs, not every such curve was filed as active; the % refers to the signal ratio;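 further: cells stimulated with agonist L165041 at 300 nM final during compound exposure; series mostly up to about 62 µM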). Put shortly:
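Agonist L165041 (300 nM final) added with compound to PPARd-bla HEK293H UAS-bla reporter cells; 17 h incubation at 37 C. Read-out: LiveBLAzer FRET substrate, 2 h at room temperature, fluorescence intensity.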

Test [10] can be described thus: qHTS assay to identify small molecule agonists of the farnesoid-X-receptor (FXR) signaling pathway - cell viability counter screen (AID 743218). Further: nearly all actives have a fitted effect of over 45% in size. Put shortly: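 Viability counter screen in the same wells: CellTiter-Glo luminescence, 30 min room-temperature incubation, measured after the beta-lactamase read. Cells were GeneBLAzer FXR-UAS-bla HEK 293T, compound-treated 16 h at 37C.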

Test [11] can be described thus: qHTS assay to identify small molecule antagonists of the farnesoid-X-receptor (FXR) signaling pathway - cell viability counter screen (AID 743221; active means well fitted cell-killing curve with a large enough effect in the repeat runs, not every such curve was filed as active; further: nearly all actives have a fitted effect of over 50% in size). A digest of the protocol: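 Quantitative HTS of the Tox21 10K library run in parallel with the beta-lactamase reporter read. HEK 293T cells carrying a UAS-driven bla reporter got compound and 50 uM CDCA (final) for 16 h; ATP-based luminescence followed.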

The target in test [12] is Vitamin D3 receptor (Homo sapiens) (UniProt P11473). Kind of test: qHTS assay to identify small molecule agonists of the vitamin D receptor (VDR) signaling pathway (AID 743222; calls by dose curve). Put shortly:
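Agonist mode, beta-lactamase reporter: fluorescence from LiveBLAzer B/G FRET substrate (2 h, room temperature) read after 16 h compound treatment at 37 C of VDR-bla cells, which were pre-incubated 4 h after seeding.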

Test [13] has the same target. The test is described as follows: qHTS assay to identify small molecule antagonists of the vitamin D receptor (VDR) signaling pathway (AID 743223; active means well fitted inhibition curve with a large enough effect in the signal ratio in the repeat runs, not every such curve was filed as active; the % refers to the signal ratio). Put shortly:
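Fluorescence from LiveBLAzer B/G FRET substrate, read after 2 h at room temperature, reflects beta-lactamase reporter activity in VDR-bla cells treated 16 h at 37C with compounds and agonist 1alpha,25-dihydroxyvitamin D3 (3 nM final).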

The nature of test [14]: qHTS assay for small molecule activators of the heat shock response signaling pathway - cell viability counter screen (AID 743209). Further: nearly all actives have a fitted effect of over 50% in size. A digest of the protocol:
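Cytotoxicity counter screen run in the same wells as the heat-shock bla reporter assay: HeLa HSE-bla cells, 5 h compound exposure at 37 C, viability read by CellTiter-Glo luminescence.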

Test [15] is described as follows: qHTS assay to identify small molecule antagonists of the peroxisome proliferator-activated receptor delta (PPARd) signaling pathway - cell viability counter screen (AID 743213). Further: nearly all actives have a fitted effect of over 50% in size. Put shortly:
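PPARd-bla HEK293H cells (3000/well) got compound plus 300 nM L165041 agonist for 17 h at 37 C. Viability in the same wells came from CellTiter-Glo luminescence after 30 min at room temperature.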

In test [16] the target is Bile acid receptor (Homo sapiens) (UniProt Q96RI1). The test is described as follows: qHTS assay to identify small molecule agonists of the farnesoid-X-receptor (FXR) signaling pathway (AID 743220; active means well fitted activation curve with a large enough effect in the signal ratio in the repeat runs, not every such curve was filed as active; the % refers to the signal ratio). Put shortly:
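FXR-UAS-bla HEK 293T cells carrying a UAS-driven beta-lactamase reporter were plated for 5 h at 37C/5% CO2, then exposed to DMSO-dissolved Tox21 10K compounds for 16 h at 37C. A LiveBLAzer B/G FRET substrate was loaded for 2 h at room temperature before fluorescence reading.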

Test [17] addresses Peroxisome proliferator-activated receptor gamma (Homo sapiens) (UniProt P37231). The test is described as follows: qHTS assay to identify small molecule antagonists of the peroxisome proliferator-activated receptor gamma (PPARg) signaling pathway (AID 743191; calls by dose curve; further: series mostly up to about 63 µM; nearly all actives have a fitted effect of over 30% in size). Put shortly: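 Beta-lactamase reporter under UAS control in HEK293H PPARg-bla cells; compound treatment 17 h at 37C. Read-out: fluorescence intensity after 1 h room-temperature incubation with LiveBLAzer B/G FRET substrate.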

The nature of test [18]: qHTS assay to identify small molecule antagonists of the peroxisome proliferator-activated receptor gamma (PPARg) signaling pathway - cell viability counter screen (AID 743194). Further: nearly all actives have a fitted effect of over 55% in size. A digest of the protocol: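 Viability was measured as CellTiter-Glo luminescence in GeneBLAzer PPARg UAS-bla HEK293H cells. These cells had been exposed 17 h at 37 C to compounds together with rosiglitazone at 50 nM final, with the beta-lactamase readout taken in the same wells.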

Test [19] addresses Bile acid receptor (Homo sapiens) (UniProt Q96RI1). Kind of test: qHTS assay to identify small molecule antagonists of the farnesoid-X-receptor (FXR) signaling pathway (AID 743217; active means well fitted inhibition curve with a large enough effect in the signal ratio in the repeat runs, not every such curve was filed as active; the % refers to the signal ratio). A digest of the protocol: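 Antagonist mode: chenodeoxycholic acid at 50 uM final stimulates a UAS-driven beta-lactamase reporter in HEK 293T FXR-bla cells during 16 h, 37C compound exposure. Read-out is FRET substrate fluorescence after 2 h at room temperature.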

The structures appear in SMILES notation. Records with an inconclusive call do not appear. Values without a mark were called inactive. The source made the active and inactive calls. Unless noted, the call rests on the fitted dose curve; in most records, active means well fitted curve in the direction sought with a large enough effect in the repeat runs; inconclusive means weak or mixed curves; inactive means no such curve, though single readings can be large; an effect the other way counts as inactive or inconclusive. Where a SMILES comes first, the peptide text is derived from it. [ ]: non-standard residue; d: D form. pGlu = O=C1CC[C@@H](C(=O)O)N1
On the % scale 0 is the no-effect control and ±100 the full control effect.

Vitamin D3 receptor (Homo sapiens), sequence (P11473 whole entry, looked up): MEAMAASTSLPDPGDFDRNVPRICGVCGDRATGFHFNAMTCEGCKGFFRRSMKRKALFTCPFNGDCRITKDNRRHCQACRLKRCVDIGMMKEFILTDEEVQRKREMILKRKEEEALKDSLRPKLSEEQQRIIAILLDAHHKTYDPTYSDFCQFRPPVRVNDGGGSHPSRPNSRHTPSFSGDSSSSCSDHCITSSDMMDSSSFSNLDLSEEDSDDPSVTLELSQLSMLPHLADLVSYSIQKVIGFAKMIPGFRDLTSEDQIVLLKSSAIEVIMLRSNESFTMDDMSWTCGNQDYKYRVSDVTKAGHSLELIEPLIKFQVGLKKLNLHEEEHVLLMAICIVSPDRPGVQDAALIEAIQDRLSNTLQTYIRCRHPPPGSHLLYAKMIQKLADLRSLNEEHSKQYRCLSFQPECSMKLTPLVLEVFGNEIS
Bile acid receptor (Homo sapiens), sequence (Q96RI1 whole entry, looked up): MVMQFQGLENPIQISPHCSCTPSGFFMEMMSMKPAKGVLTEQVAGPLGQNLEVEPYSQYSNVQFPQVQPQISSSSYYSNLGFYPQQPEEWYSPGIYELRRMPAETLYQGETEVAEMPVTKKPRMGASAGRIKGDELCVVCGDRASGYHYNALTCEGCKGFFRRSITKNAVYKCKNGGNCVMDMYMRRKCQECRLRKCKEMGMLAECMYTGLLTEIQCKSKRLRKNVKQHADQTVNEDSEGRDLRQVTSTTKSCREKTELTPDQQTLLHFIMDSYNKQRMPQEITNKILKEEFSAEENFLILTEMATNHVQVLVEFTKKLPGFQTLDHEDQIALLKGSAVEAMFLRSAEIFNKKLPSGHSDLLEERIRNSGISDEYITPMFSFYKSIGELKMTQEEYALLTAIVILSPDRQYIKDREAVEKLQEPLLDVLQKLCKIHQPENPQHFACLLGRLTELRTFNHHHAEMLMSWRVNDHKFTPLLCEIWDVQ
Peroxisome proliferator-activated receptor gamma (Homo sapiens), sequence (P37231 whole entry, looked up): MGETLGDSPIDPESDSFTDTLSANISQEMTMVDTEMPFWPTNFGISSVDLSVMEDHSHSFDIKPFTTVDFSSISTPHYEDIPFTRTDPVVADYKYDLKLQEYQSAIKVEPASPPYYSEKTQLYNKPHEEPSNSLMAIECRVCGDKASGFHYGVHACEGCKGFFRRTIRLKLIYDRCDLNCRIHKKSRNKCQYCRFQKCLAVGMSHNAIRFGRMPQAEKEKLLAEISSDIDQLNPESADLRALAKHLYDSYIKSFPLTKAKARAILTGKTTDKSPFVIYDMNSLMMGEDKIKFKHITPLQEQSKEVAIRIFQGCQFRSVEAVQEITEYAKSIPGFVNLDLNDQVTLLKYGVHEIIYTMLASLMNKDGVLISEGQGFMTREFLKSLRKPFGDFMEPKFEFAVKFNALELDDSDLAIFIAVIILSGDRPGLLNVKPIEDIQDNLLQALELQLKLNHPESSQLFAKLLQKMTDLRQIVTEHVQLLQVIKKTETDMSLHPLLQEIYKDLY
Peroxisome proliferator-activated receptor delta (Homo sapiens), sequence (Q03181 whole entry, looked up): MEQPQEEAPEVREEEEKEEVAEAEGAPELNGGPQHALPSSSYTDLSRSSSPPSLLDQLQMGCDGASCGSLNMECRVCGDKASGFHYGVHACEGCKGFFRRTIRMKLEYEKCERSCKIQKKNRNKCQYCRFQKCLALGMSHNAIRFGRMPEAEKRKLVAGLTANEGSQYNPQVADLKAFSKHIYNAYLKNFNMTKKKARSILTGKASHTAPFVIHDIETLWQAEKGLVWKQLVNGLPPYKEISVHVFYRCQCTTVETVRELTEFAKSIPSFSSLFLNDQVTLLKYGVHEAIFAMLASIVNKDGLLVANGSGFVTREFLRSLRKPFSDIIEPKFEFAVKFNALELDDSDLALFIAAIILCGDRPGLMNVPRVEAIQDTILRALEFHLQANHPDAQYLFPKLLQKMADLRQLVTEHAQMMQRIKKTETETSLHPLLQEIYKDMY
Aryl hydrocarbon receptor (Homo sapiens), sequence (P35869 whole entry, looked up): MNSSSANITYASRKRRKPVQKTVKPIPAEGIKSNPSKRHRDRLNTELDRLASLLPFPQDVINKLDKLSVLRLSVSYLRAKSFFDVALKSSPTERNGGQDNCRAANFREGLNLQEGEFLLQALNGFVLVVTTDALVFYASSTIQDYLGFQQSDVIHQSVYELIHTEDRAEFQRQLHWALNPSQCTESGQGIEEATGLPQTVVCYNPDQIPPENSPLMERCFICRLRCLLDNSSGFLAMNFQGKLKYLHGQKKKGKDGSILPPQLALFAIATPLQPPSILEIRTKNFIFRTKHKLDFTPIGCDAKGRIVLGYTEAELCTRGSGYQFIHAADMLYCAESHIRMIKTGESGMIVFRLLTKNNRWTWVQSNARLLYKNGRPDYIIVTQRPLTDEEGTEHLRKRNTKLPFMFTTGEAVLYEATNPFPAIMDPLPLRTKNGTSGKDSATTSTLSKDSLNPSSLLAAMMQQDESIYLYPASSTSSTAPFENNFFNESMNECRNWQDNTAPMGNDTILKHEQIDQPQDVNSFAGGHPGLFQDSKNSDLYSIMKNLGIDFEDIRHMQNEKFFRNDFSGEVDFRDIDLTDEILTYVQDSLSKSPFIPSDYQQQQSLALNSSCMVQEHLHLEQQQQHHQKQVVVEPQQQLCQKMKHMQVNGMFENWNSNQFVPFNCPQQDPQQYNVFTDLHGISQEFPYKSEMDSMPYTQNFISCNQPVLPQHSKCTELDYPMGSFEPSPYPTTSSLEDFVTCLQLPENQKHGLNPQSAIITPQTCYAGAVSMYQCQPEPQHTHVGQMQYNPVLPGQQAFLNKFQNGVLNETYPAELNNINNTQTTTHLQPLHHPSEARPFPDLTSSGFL

As for `Cc1cc(C)c(N=Nc2c(O)c(S(=O)(=O)O)cc3cc(S(=O)(=O)O)ccc23)cc1C`, the activation in test [1] is -3.38% [at 8.47 µM]; in [3], -9.42% [at 7.08 µM]; in test [4], -8.59% [at 8.36 µM]; in test [6] it was -0.565% [at 5.95 µM]; in test [8], 6.93% [at 5.95 µM]; in test [12], 0.83% [at 6.01 µM]. In addition, the viability change, negative = cytotoxic is -19.3% [at 8.47 µM] in test [2], -2.33% [at 8.36 µM] in test [5] and 0.0024% [at 5.95 µM] in [10]. For the same molecule, the activity change, negative = cytotoxicity was -0.611% [at 5.95 µM] in test [7] and 0.502% [at 5.95 µM] in [11]. Also, in test [9], the ratio activity, negative = inhibition is 0.853% [at 6.26 µM]. Besides, the activity change, negative = inhibition in [13] was -3.01% [at 6.95 µM].

As for `CCOC(=O)C(=O)CCCCCCl`, the Potency result in test [4] was “inactive”. The molecule was called inactive in test [5], in [14], in test [6], in test [7], in [8] and in [15]. Besides, the molecule was called inactive in test [9], in [10], in test [16], in test [11], in [12] and in test [13].

For `CC(C)C(=O)OC(=O)C(C)C`, the Potency entry in [4] is “inactive”. The call in test [5], in [14], in test [6], in [7], in [8] and in test [15] was inactive. Also, the call in test [9], in test [10], in test [11] and in [12] was inactive.

Take `CCNC(=O)[C@@H]1CCCN1C(=O)[C@H](CCCN=C(N)N)NC(=O)[C@H](CC(C)C)NC(=O)CNC(=O)[C@H](Cc1ccc(O)cc1)NC(=O)[C@H](CO)NC(=O)[C@H](Cc1c[nH]c2ccccc12)NC(=O)[C@H](Cc1cnc[nH]1)NC(=O)[C@@H]1CCC(=O)N1` ([pGlu]HWSYGLRP-NHEt): the Potency entry in test [17] and in test [4] was “inactive” each time. Also, the call in test [18], in [5], in [14], in test [6], in [8] and in [15] was inactive. Also, the outcome in test [9], in test [10], in [11], in [12] and in test [13] was inactive.

As to `[O-][n+]1cccc(CO)c1`, the Potency result in [2], in test [3], in test [17] and in [4] was “inactive” throughout. Also, the molecule was classed as inactive in test [18], in test [5], in test [14], in [6], in [7] and in [8]. Further, the molecule was classed as inactive in test [15], in test [9], in test [10], in test [11], in test [12] and in test [13].

Take `O=C1c2ccccc2C(=O)c2cc(O)ccc21`: in test [1], the Potency was 61.2 µM (active). For the same molecule, the Potency result in test [2] and in [3] was “inactive” in each case. Also, the call in [5], in test [14], in [6], in test [7], in [8] and in [9] was inactive. Moreover, the call in [10], in test [11], in test [12] and in test [13] was inactive.

For the molecule `Clc1cc(Cl)c(Cl)nc1Cl`, the Potency result in test [3], in [17] and in [4] was “inactive” in each case. The outcome in test [18], in test [5], in [6], in [7], in [15] and in test [9] was inactive. Moreover, the molecule was classed as inactive in [19], in test [10], in [16], in test [11], in [12] and in [13].
